Active and inactive are the calls of the source. The rule behind the calls is not given here.
Assay: S. typhi GFP reporter counter-screen inhibition, late-stage follow-up, counter-screen for PhoP regulon inhibitor project, round 4, purified and synthesized compounds (AID 449734)
Details: fluorescence, 4 h; series mostly up to 150 µM
In the case of CN1CCN(C(=S)NCc2ccc(Cl)cc2)CC1, the outcome is reported as “inactive”.
With Cc1ccccc1NC(=O)N1CCCN(Cc2ccccc2F)C1 the outcome was “inactive”.
With O=C(Nc1ccc(Cl)cc1)N1CCN(Cc2ccccc2F)C1 the outcome was “inactive”.
With S=C(NCc1ccc(Cl)cc1)Nc1ccncn1 the outcome was “inactive”.
In the case of S=C(NCc1ccc(Cl)cc1)Nc1ccccn1, the outcome is reported as “inactive”.
For S=C(NCc1ccc(Cl)cc1)Nc1ccccc1Br, the outcome was “inactive”.
With S=C(NCc1ccccc1)NCc1ccc(Cl)cc1 the outcome was “inactive”.
For N#Cc1ccc(CN2CCCN(C(=O)Nc3ccc(Cl)cc3)C2)cc1, the outcome was “inactive”.
For S=C(NCc1ccc(Cl)cc1)Nc1cccc(Br)c1, the outcome was “inactive”.
In the case of O=C(NC1CCCCC1)N1CCCN(Cc2ccccc2F)C1, the outcome is reported as “inactive”.
In the case of S=C(NCc1ccc(Cl)cc1)NC1CCCCC1, the outcome is reported as “inactive”.
For O=C(Nc1ccc(Cl)cc1)N1CCCN(Cc2cccc(Br)c2)C1, the outcome was “inactive”.
For S=C(NCc1ccc(Cl)cc1)NN1CCOCC1, the outcome was “inactive”.
In the case of COc1cccc(CNC(=S)Nc2ccncc2)c1, the outcome is reported as “inactive”.
For FC(F)(F)c1ccc(NC(=S)NCc2ccc(Cl)cc2)cc1, the outcome was “inactive”.
With O=C(Nc1ccc(Cl)cc1)N1CCCN(Cc2cccc(F)c2)C1 the outcome was “inactive”.
For S=C(NCc1ccc(Cl)cc1)Nc1ccc(I)cc1, the outcome was “inactive”.
For FC(F)(F)c1ccccc1NC(=S)NCc1ccc(Cl)cc1, the outcome was “inactive”.
For S=C(NCc1ccc(Cl)cc1)Nc1ccccc1I, the outcome was “inactive”.
For S=C(NCc1ccc(Cl)cc1)NC1CCOCC1, the outcome was “inactive”.

— PubChem BioAssay AID449734 (Southern Research Specialized Biocontainment Screening …, 2010)
